The values below come from PubChem BioAssay AID651725 (National Center for Advancing Translational Sciences (NCATS), 2012).

The campaign covered roughly 360,000 compounds. About 2,000 (0.56%) were called active. About 2% were inconclusive and are not listed. The entries come from a sample that favours actives as a whole. Values without a mark were called inactive. Cut-off read from the data, not from the text of the source: active = activity change below about -65%; inconclusive = mostly about -30% to -63%; inactive = weaker than that.
% is set by controls: 0 for no effect and ±100 for the full control effect.

Chain of Homeobox protein SIX1 (Homo sapiens) + Protein phosphatase EYA2 (Homo sapiens) (O00167 whole entry, looked up): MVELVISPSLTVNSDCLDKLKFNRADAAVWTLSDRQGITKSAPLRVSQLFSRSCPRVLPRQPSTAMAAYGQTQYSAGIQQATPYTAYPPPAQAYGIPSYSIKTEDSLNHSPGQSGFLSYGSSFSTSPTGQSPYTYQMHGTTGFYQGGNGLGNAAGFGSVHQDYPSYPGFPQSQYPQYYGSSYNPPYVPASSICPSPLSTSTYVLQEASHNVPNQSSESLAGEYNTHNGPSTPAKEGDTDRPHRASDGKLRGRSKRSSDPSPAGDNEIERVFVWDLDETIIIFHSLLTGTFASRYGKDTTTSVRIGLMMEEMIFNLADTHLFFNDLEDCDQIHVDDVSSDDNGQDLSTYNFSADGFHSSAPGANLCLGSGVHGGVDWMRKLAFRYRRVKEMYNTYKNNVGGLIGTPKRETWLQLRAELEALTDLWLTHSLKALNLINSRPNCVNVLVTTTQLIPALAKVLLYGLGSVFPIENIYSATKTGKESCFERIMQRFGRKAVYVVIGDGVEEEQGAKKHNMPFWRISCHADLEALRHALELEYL
Chain of Homeobox protein SIX1 (Homo sapiens) + Protein phosphatase EYA2 (Homo sapiens) (Q15475 whole entry, looked up): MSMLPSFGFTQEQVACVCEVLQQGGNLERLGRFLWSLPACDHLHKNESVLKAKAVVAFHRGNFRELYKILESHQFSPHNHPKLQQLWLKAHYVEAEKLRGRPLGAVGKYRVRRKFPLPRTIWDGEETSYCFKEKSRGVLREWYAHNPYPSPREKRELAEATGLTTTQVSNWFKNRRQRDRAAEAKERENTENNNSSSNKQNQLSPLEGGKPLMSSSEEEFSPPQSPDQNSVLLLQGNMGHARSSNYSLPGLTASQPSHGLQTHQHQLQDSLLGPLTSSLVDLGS

This experiment addresses Homeobox protein SIX1 (Homo sapiens) + Protein phosphatase EYA2 (Homo sapiens) (UniProt Q15475+O00167). Description: qHTS Assay for Inhibitors of the Six1/Eya2 Interaction. To be noted: AlphaScreen GST-Six1/His-Eya2 binding, biochemical; hits give low values. From the text: Its expression is low or undetectable in normal adult breast tissue but the gene is over-expressed in 50% of primary breast tumors and 90% of metastatic lesions. […] Similar to Six1, Eya2 is also not expressed in most normal adult tissues, but is reexpressed in cancers. The Six1-Eya interaction is essential for proliferation during embryonic development, and both Six1 and Eya2 have been independently implicated in the same types of cancer. Because Six1 and Eya2 are embryonic genes with little expression in adult tissues, inhibitors of their expression/activity are likely to have limited side effects. Our goal is to identify inhibitors of the Six1/Eya interaction for potential cancer therapy. To this end, we have developed a homogenous AlphaScreen assay targeting the Six1/Eya interaction. We performed a large scale HTS of the Molecular Libraries Small Molecule Repository (MLSMR) to identify inhibitors of the Six1/Eya interaction as potential anti-cancer therapeutics. Compounds identified can also be used as chemical probes to better understand the biological functions of Six1 and Eya. NIH Chemical Genomics Center [NCGC] NIH Molecular Libraries Probe Centers Network [MLPCN] MLPCN Grant: DA033147 Assay Submitter (PI): Rui Zhao, University of Colorado Denver
The first step of the 5 uL AlphaScreen assay is to dispense assay buffer (50 mM Tris, pH 8.0, 300 mM NaCl, 0.05% BSA, 0.02% Tween 20, 1 mM TCEP) into a Greiner 1536 white solid bottom microtiter plate (789175-F). Five microliters is added to Column 1, 4 uL is added to Column 2 and 3 uL is added to Columns 3 through 48. A 5X protein solution (250 nM GST-Six1 protein + 500 nM His-tagged Eya2 protein) is mixed and 1 uL is dispensed to Columns 3-48. Using a 1536 pintool, 23 nL of compound is transferred to the assay plate. A solution of 5X AlphaScreen beads is mixed (50 ug/mL Glutathione linked donor beads + Nickel chelated acceptor beads) and 1 uL is dispensed to Columns 2-48. The assay plate is incubated for one hour, with a lid, at 37 deg C in the dark. The plate is read using a Perkin Elmer Envision using an AlphaScreen protocol.
Regarding `O=[N+]([O-])c1ccc(C=Nc2ccc(Cl)cc2Cl)s1`, the activity change is -73.2% (active). Take `Cn1cnc(S(=O)(=O)N2C[C@@H](O)COC[C@@H]3O[C@H](CC(=O)NC4CCC4)CC[C@H]32)c1`: the activity change was -0.831%. On to `Cc1c(N=Nc2ccc(N(C)C)cc2)c(=O)n(-c2ccccc2)n1C`, for which the activity change is -7.33%. On to `Cc1c(Cl)c([N+](=O)[O-])nn1Cc1ccc(C(=O)N/N=C\c2cc(Cl)ccc2O)o1`, for which the activity change was -71.9% (active).

For the molecule `CC(C)NC(=O)C(=O)NCCCOC(C)C`, the activity change is 7.72%. Next, `O=C1NC[C@H](Cc2ccc(O)cc2)N(C[C@@H]2CCCN2C[C@H](Cc2ccccc2)N2C[C@H](Cc3ccccc3)N(CC3CCCCC3)C(=O)C2=O)C1=O`: 9.57%; `Cc1cc(OCCOc2cccc3cccnc23)c(C)cc1Cl`: -4.24%. Turning to `C/C(=N\NC(=O)Cc1ccc(Cl)cc1)c1ccccn1`, the activity change is -85.5% (active). As for `CCC(NC(=O)c1ccccc1NC(=O)c1ccccc1)C(=O)NNC(=O)CSc1nc2ccccc2o1` (stereo not drawn), the activity change was -24.4%. Next, `Cn1c(N)c(C(=O)COC(=O)COc2ccc(Cl)cc2)c(=O)n(C)c1=O`: -10.5%. With `O=C(Nc1ccc(C(=O)O)cc1)/C(=C/c1ccc([N+](=O)[O-])cc1)NC(=O)c1ccccc1`, the activity change was -4.68%. Regarding `COC(=O)c1scc(S(=O)(=O)C(C)(C)C)c1-n1cccc1`, the activity change was 5.88%. Regarding `CC(C)(C)OC(=O)NCCCCCNC(=O)c1nc[nH]c1C(=O)NCc1ccccc1`, the activity change was -0.665%. With `O=C(N/N=C/c1cc([N+](=O)[O-])ccc1O)/C(=C\c1cccs1)NC(=O)c1ccccc1`, the activity change was -90.3% (active). With `CCCCc1c(-c2ccc(Br)cc2)ncn1CCc1ccccc1OC` the figure was -13.5%; with `CCCC(C(=O)OCCN(CC)CC)(c1ccccc1)c1ccccc1`, -20.2%; with `CCOc1ccc(N2C(=O)CSC2=NC#N)cc1`, 2.91%. Regarding `COc1ccc(C(C(=O)NCc2ccccc2)n2c(=O)c(-c3ccccc3)nc3ccccc32)cc1` (stereo not drawn), the activity change is 0.529%. For `CC(C)(C)Nc1nc(-c2ccccn2)nc2ccccc12`, the activity change was -89.4% (active). As for `CCOC(=O)C1C(C)C(C(C)(C)C)N(S(=O)(=O)c2ccc(C)cc2)C1c1ccccc1` (stereo not drawn), the activity change was 6.65%. On to `O=[N+]([O-])c1cccc(S(=O)(=O)NCc2ccccn2)c1`, for which the activity change is -5.71%. As for `COC(=O)C[C@@H]1C=C[C@@H](NC(=O)c2ccc3c(c2)OCO3)[C@@H](CO)O1`, the activity change is -3.63%. Next, `O=C(C(=O)N1CCC(c2ccccc2)CC1)c1ccccc1`: -2.34%.
